Drawing on PubChem BioAssay (NCATS), this text covers outcome and Potency for nine molecules.

The structures appear in SMILES notation. Results filed as inconclusive are left out. Activity calls are given as the source filed them. Unless noted, the call rests on the fitted dose curve; in most records, active means well fitted curve in the direction sought with a large enough effect; inconclusive means small, poorly fitted or top-dose-only effect, or another doubt; inactive means no such curve, though single readings can be large; an effect the other way counts as inactive or inconclusive.

Test [1] can be described thus: S16 Schwann cell viability assay (CellTiter-Glo assay) (AID 624031).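 Further: native untransfected S16 rat Schwann cells; cellular ATP luminescence as a viability measure; nearly all actives have a fitted effect of over 70% in size.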 The following applies: S16 rat Schwann cells viability, 24 h; series mostly up to 25.7 µM. An outline of the steps: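 Cells were seeded at 500-750 per well in phenol red-free DMEM with 10% FBS and left overnight. Compounds or DMSO were pinned in, incubation ran 24 h at 37 °C/5% CO2, then CellTiter-Glo reagent was added and luminescence measured.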

Test [2] is described as follows: S16 Schwann cell PMP22 intronic element beta-lactamase assay (AID 624044; calls by dose curve; further: nearly all actives have a fitted effect of over 15% in size). Conditions: S16 rat Schwann cells, PMP22 element beta-lactamase FRET, 24 h; series mostly up to 17.1 µM. An outline of the steps: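 Beta-lactamase reporter under a PMP22 intronic regulatory element in stable S16 rat Schwann cells; 24 h compound exposure. 460 nm blue signal normalized between DMSO (0%) and potassium clavulanate, with 535 nm FRET tracking viability; curves classed by r2 and response.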

Test [3] has as its system 3D7. Description: qHTS profiling for inhibitors of Plasmodium falciparum proliferation (AID 504749). Further: nearly all actives have a fitted effect of over 60% in size. Further: potency means the concentration at half of the fitted maximal effect. The following applies: P. falciparum in erythrocytes, SYBR Green DNA, 72 h; series mostly up to 12.8 µM. An outline of the steps: (§1)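 SYBR Green fluorescence (ex 485 nm, em 535 nm) reports parasite DNA after 72 h compound exposure of infected red cells at 0.3% parasitemia, 2.5% hematocrit; signal normalized to 0.29 uM artemisinin and vehicle wells.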

For test [4], the system named is CP192. The test is described as above. Conditions: P. falciparum in erythrocytes, SYBR Green DNA, 72 h; series mostly up to 12.8 µM. An outline of the steps: as §1
Test [5] has as its system CP211. The description is as above. The following applies: P. falciparum in erythrocytes, SYBR Green DNA, 72 h; series mostly up to 12.8 µM. An outline of the steps:
as §1

In test [6] the test system is CP237. Described as above. Conditions: P. falciparum in erythrocytes, SYBR Green DNA, 72 h; series mostly up to 12.8 µM. An outline of the steps: as §1
Test [7] deals with CP238. The description is as above. Conditions: P. falciparum in erythrocytes, SYBR Green DNA, 72 h; series mostly up to 12.8 µM. An outline of the steps: as §1
In test [8] the test system is CP256. The description is as above. The following applies: P. falciparum in erythrocytes, SYBR Green DNA, 72 h; series mostly up to 12.8 µM. An outline of the steps:
as §1

Test [9] relates to CP260. The test is described as above. Conditions: P. falciparum in erythrocytes, SYBR Green DNA, 72 h; series mostly up to 12.8 µM. An outline of the steps: as §1
In test [10] the test system is CP266. The description is as above. The following applies: P. falciparum in erythrocytes, SYBR Green DNA, 72 h; series mostly up to 12.8 µM. An outline of the steps:
as §1

The test system of test [11] is CP291. The test is described as above. Conditions: P. falciparum in erythrocytes, SYBR Green DNA, 72 h; series mostly up to 12.8 µM. An outline of the steps: as §1
For test [12], the system named is CP315. The test is described as above. Conditions: P. falciparum in erythrocytes, SYBR Green DNA, 72 h; series mostly up to 12.8 µM. An outline of the steps: as §1
In test [13] the test system is CP325. The test is described as above. Conditions: P. falciparum in erythrocytes, SYBR Green DNA, 72 h; series mostly up to 12.8 µM. An outline of the steps:
as §1

The test system of test [14] is CP329. The description is as above. Conditions: P. falciparum in erythrocytes, SYBR Green DNA, 72 h; series mostly up to 12.8 µM. An outline of the steps: as §1
Test [15] concerns CP335. Described as above. Conditions: P. falciparum in erythrocytes, SYBR Green DNA, 72 h; series mostly up to 12.8 µM. An outline of the steps:
as §1

Test [16] deals with DIV17. Described as above. Conditions: P. falciparum in erythrocytes, SYBR Green DNA, 72 h; series mostly up to 12.8 µM. An outline of the steps:
as §1

In test [17] the test system is ICS. The test is described as above. The following applies: P. falciparum in erythrocytes, SYBR Green DNA, 72 h; series mostly up to 12.8 µM. An outline of the steps:
as §1

Test [18] concerns P94_40. Described as above. The following applies: P. falciparum in erythrocytes, SYBR Green DNA, 72 h; series mostly up to 12.8 µM. An outline of the steps:
as §1

The test system of test [19] is PC26. The test is described as above. Conditions: P. falciparum in erythrocytes, SYBR Green DNA, 72 h; series mostly up to 12.8 µM. An outline of the steps: as §1
The subject of test [20] is TAB109. The test is described as above. The following applies: P. falciparum in erythrocytes, SYBR Green DNA, 72 h; series mostly up to 12.8 µM. An outline of the steps: as §1

For the molecule `CCC(CCC(C)C1CCC2C3CC=C4CC(O)CC[C@@]4(C)C3CC[C@@]12C)C(C)C` (stereo partly specified), the outcome in test [1] was inactive. For the same molecule, the Potency result in [2], in test [3], in test [4], in [5], in test [6] and in [7] was “inactive” each time. The Potency entry in [8], in test [9], in [10], in test [11], in [12] and in test [13] was “inactive” throughout. Further, the Potency result in test [14], in test [15], in test [16], in [17], in test [18] and in test [19] was “inactive” throughout. Besides, the Potency result in [20] is “inactive”.

`CC(=O)N[C@@H]1C(O)OC(CO)C(O)C1O` (stereo partly specified): the result in test [1] was inactive. In addition, the Potency result in [2], in [3], in [4], in test [5], in test [6] and in test [7] was “inactive” each time. Further, the Potency result in test [8], in test [9], in [10], in [11], in test [12] and in test [13] was “inactive” each time. Further, the Potency entry in test [14], in test [15], in test [16], in test [17], in test [18] and in [19] was “inactive” each time. For the same molecule, the Potency entry in [20] is “inactive”.

Consider `COc1ccc(-c2cc(=O)c3c(O)cc(O[C@H]4OC(COC5OC(C)C(O)C(O)[C@H]5O)C(O)C(O)C4O)cc3o2)cc1O` (stereo partly specified), for which the outcome in test [1] was inactive. Further, the Potency entry in test [2], in test [3], in test [4], in test [5], in [6] and in test [7] was “inactive” in each case. Further, the Potency entry in [8], in test [9], in test [10], in test [12], in test [13] and in test [14] was “inactive” throughout. The Potency result in test [15], in test [16], in test [17], in test [18], in [19] and in [20] was “inactive” each time.

With `NCC1CCC(N)C(O[C@@H]2C(O)[C@H](O[C@H]3OC(CO)C(O)C(N)C3O)[C@@H](N)C[C@H]2N)O1` (stereo partly specified), in [1], the call was inactive. Also, the Potency entry in [3], in test [4], in [5], in [6], in [7] and in test [8] was “inactive” in each case. Besides, the Potency entry in test [9], in test [10], in [11], in [12], in [13] and in [14] was “inactive” in each case. For the same molecule, the Potency result in test [15], in [16], in [17], in test [18], in test [19] and in [20] was “inactive” throughout.

Take `CC(C)=CCC[C@](C)(O)C1CC=C(C)CC1` (stereo partly specified): the molecule was classed as inactive in [1]. Moreover, the Potency result in test [2], in test [3], in test [4], in test [5], in test [6] and in [7] was “inactive” throughout. The Potency result in [8], in test [9], in test [11], in [12], in test [13] and in [14] was “inactive” throughout. Also, the Potency entry in [15], in test [16], in [17], in [18], in test [19] and in [20] was “inactive” in each case.

Regarding `C[C@]12C=CC(=O)C=C1CCC1C2C(O)C[C@]2(C)C1CC[C@]2(O)C(=O)CO` (stereo partly specified), the result in [1] was inactive. For the same molecule, the Potency entry in test [2], in [3], in [4], in [5], in [6] and in test [7] was “inactive” throughout. The Potency result in test [8], in [9], in [10], in [11], in test [12] and in [13] was “inactive” each time. For the same molecule, the Potency entry in test [14], in test [15], in test [16], in test [17], in test [18] and in [19] was “inactive” in each case. For the same molecule, the Potency result in test [20] is “inactive”.

Consider `CC(=O)O[C@@]1(C(C)=O)CCC2C3CC(C)C4=CC(=O)CC[C@@]4(C)C3CC[C@]21C` (stereo partly specified), for which the Potency entry in test [2], in test [3], in [4], in test [5], in test [6] and in [7] was “inactive” each time. Further, the Potency entry in test [10], in test [11], in [12], in [13], in [14] and in test [16] was “inactive” in each case. Also, the Potency entry in test [19] was “inactive”. Besides, in [18], the Potency was 12.6 µM (active).

Consider `CCC(C)C(=O)OC1CC(O)C=C2C=CC(C)C(CCC(O)CC(O)CC(=O)O)C21` (stereo unspecified), for which the molecule was classed as inactive in [1]. Also, the Potency result in [2], in test [3], in [4], in test [5], in test [6] and in test [7] was “inactive” in each case. The Potency entry in [8], in [9], in test [10], in test [11], in [12] and in [13] was “inactive” each time. In addition, the Potency result in test [14], in test [15], in [16], in test [17], in test [18] and in [19] was “inactive” in each case. The Potency entry in test [20] was “inactive”.

With `CNC1C(OC2C(O[C@@H]3C(O)C(O)[C@@H](N=C(N)N)C(O)C3N=C(N)N)OC(C)[C@@]2(O)CO)OC(CO)C(O)C1O` (stereo partly specified), the outcome in [1] was inactive. The Potency entry in [2], in test [3], in test [4], in [5], in [6] and in test [7] was “inactive” throughout. Moreover, the Potency result in test [8], in test [9], in [10], in [11], in [12] and in [13] was “inactive” in each case. The Potency entry in test [14], in test [15], in test [16], in test [17], in test [18] and in test [19] was “inactive” throughout. Further, the Potency result in test [20] was “inactive”.
